GLP1R ag = qHTS of GLP-1 Receptor Agonists; Glucagon-like peptide 1 receptor (Homo sapiens), P43220; HEK293 GLP-1R CRE-luciferase, luminescence, 4-6 h; cells express a hypersensitive GLP-1R form; Potency, µM (series often up to 45.6 µM), without a hit: top-dose activation, hits mostly activators; 380,000 tested, 0.007% active; AID 624172, 2012; also: % of control where 0% means no effect
VP16 counter = VP16 counterscreen qHTS for inhibitors of ROR gamma transcriptional activity; Potency, µM (doses to about 53.6 µM), without a hit: top-dose activity, negative = inhibition, usual class: inhibitors; 310,000 tested, 3.5% active; AID 2546, 2010; Drosophila S2 Gal4-VP16 UAS-luciferase, luminescence, 20 h;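 also: Gal4-VP16 expression switched on by copper sulfate through the metallothionein promoter; % is scaled to controls: 0 for no effect and ±100 for the full control effect; nearly all actives have a fitted effect of over 50% in size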
GLP1R inv ag = qHTS of GLP-1 Receptor Inverse Agonists (Inhibition Mode). Glucagon-like peptide 1 receptor (Homo sapiens), P43220. HEK293 GLP-1R CRE-luciferase, luminescence, 24 h; GLP-1R form is constitutively active. Potency, µM (highest dose often 38.3 µM), for the others: at the highest dose activity change, negative = inhibition, hits mostly inhibitors. 410,000 tested, 1.6% active; also: % is scaled to controls: 0 for no effect and ±100 for the full control effect; nearly all actives have a fitted effect of over 55% in size
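Constitutively active GLP-1R drives a cAMP-responsive luciferase in stably transfected HEK293 cells; test compounds are added after overnight (12 h) attachment and left 24 hr, and signal loss in luminescence marks inhibition.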
HEK293 tox = qHTS of GLP-1 Receptor Inverse Agonists: Cytotox Screen; HEK293 cAMP-luciferase reporter cells, luminescence, 24 h; Potency, µM (top dose mostly 38.3 µM), without a hit: top-dose activity change, negative = inhibition, most hits filed as inhibitors; 410,000 tested, 0.13% active;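 also: loss of luciferase light is scored as toxicity; % is scaled to controls: 0 for no effect and ±100 for the full control effect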
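A 23 nL compound transfer followed 12 hours of cell culture at 37 deg C; exposure then lasted 24 hr. Luciferase assay detection reagent was dispensed and plates read for luminescence after a 12 min room-temperature wait.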
RORg inh = qHTS for inhibitors of ROR gamma transcriptional activity; Drosophila S2 Gal4-RORgamma UAS-luciferase reporter, 20 h; Potency, µM (top dose mostly 53.6 µM), inactives show at the top dose activity change, negative = inhibition, usual class: inhibitors; 310,000 tested, 5.4% active; also: % is scaled to controls: 0 for no effect and ±100 for the full control effect; nearly all actives have a fitted effect of over 60% in size
Target sequence (P51450 whole entry, looked up, the tested form may be a part): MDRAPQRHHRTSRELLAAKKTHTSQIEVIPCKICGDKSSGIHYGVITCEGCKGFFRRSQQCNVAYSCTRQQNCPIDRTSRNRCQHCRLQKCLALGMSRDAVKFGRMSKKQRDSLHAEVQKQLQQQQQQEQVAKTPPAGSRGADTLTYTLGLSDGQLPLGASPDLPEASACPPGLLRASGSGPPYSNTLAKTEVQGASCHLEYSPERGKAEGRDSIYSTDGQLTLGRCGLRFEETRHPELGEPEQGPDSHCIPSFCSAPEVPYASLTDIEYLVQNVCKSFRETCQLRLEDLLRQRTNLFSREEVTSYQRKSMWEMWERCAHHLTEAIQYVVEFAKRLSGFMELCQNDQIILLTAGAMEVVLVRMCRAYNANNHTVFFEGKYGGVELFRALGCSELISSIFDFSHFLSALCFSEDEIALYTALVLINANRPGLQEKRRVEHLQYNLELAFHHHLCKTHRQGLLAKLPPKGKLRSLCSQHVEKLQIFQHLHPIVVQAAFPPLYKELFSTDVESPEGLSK
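Stably transfected Drosophila Schneider cells are the test system, with ROR gamma fused to Gal4 and luciferase under UAS control; luminescence is read after 20 hr of 700 uM copper sulfate induction at ambient temperature.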
The depositor's hits bear a star; ? = inconclusive; . = no result shown; [ ] = remark or other dose. This is a sample that favours compounds with a hit; in the whole collection about 5.9% have one here. Calls follow the shape of the dose curve; as a rule, active = well fitted curve in the direction sought with a large enough effect; inconclusive = small, poorly fitted or top-dose-only effect, or another doubt; inactive = no such curve, though single readings can be large; an effect the other way counts as inactive or inconclusive. Potency is read from the fitted curve at half-maximal effect.

SMILES	GLP1R ag	VP16 counter	GLP1R inv ag	HEK293 tox	RORg inh
CCOc1cc(C(=O)Nc2ccc(-c3nnc4n3CCCCC4)cc2)cc(OCC)c1OCC	4%	.	-13%	-6%	.
CCCCNC(=O)c1cnn2c(C)c(Cc3c(F)cccc3Cl)c(C)nc12	.	.	1%	0%	.
O=C(COc1ccc(Cl)cc1)N1CCN(C(=O)c2cccs2)CC1	5%	18µM*	7%[0.307 µM]	-1%[0.307 µM]	7.1µM*
CSc1ccc(/C=C(/NC(=O)c2ccco2)C(=O)N2CCCCCC2)cc1	-3%	-1%	?	-1%	11%
Cc1ccccc1C(=O)Nc1cccc(NC(=O)c2ccc(C(C)(C)C)cc2)c1	.	.	7.9µM*	-15%	.
COc1cccc(/C=N/n2c(C)nc3ccccc32)c1OC	?	8.9µM*	0%	-11%	3.2µM*
O=C(NN=C1CCCCCC1)c1cc(-c2ccccc2)nc2ccccc12	4%	12%	-6%	-21%	?
COc1ccc(-c2ccccc2C2NC(C(=O)O)CCC2C)cc1 (stereo unspecified)	.	-1%[10 µM]	.	.	-1%[10 µM]
COc1cc2c(cc1OC)CN(C(=S)Nc1ccc(C)cc1C)CC2	-10%	20µM*	-23%	-15%	10µM*
CC(c1n[nH]c(=S)n1-c1ccc(F)cc1)N1CCCCC1 (stereo unspecified)	-1%	?	1%	8%	13µM*
O=C(c1ccc(-c2cc(Cl)ccc2Cl)o1)N1CCOCC1	23%	-3%	5%	5%	-1%
Cc1nnc(N/N=C/c2cc(C)n(-c3ccc(F)cc3)c2C)n1N	-2%	?	?	?	11µM*
O=C1CCc2cc(S(=O)(=O)N3CCC(C(=O)NCc4ccccn4)CC3)ccc2N1	.	?	.	.	13µM*
C=CCNC(=S)Nc1ccc(OC(F)F)c(Cl)c1	5%	?	13%[7.66 µM]	3%[7.66 µM]	?
COc1ccc2c(c1)CCC1=C2NC(=S)NC1c1ccc(N(C)C)cc1 (stereo unspecified)	15%	3.5µM*	-23%	1%	2.8µM*
COc1ccc(N2CCN(Cc3nnc(-c4cccc(Br)c4)o3)CC2)cc1	.	.	16%	10%	.
CN(Cc1ccccc1)C(=O)c1ccc2c(c1)N(Cc1ccccc1Cl)C(=O)c1ccccc1S2	.	.	?	-19%	.
CCc1nnc(NC(=O)CSc2nnc(COc3ccccc3)n2-c2ccc(C)cc2)s1	0%	3%	19%	3%	3%
CC(C)CC(CSc1ccc(Br)cc1)N1CCN(C)CCC1=O (stereo unspecified)	.	-11%	.	.	1%
Cc1ccccc1N=C/C=C1\N(C)c2ccccc2C1(C)C	1%	13µM*	-3%	3%	?
COC(=O)[C@@]12C[C@@H](CC(=O)NCCCCc3ccccc3)C(=O)N(Cc3ccco3)C1=CCC(C)(C)C2	.	.	10µM*	-11%	.
COc1ccc(N2CCN(C(c3ccccc3)c3nnnn3Cc3ccc(F)cc3)CC2)cc1 (stereo unspecified)	3%	5%	13µM*	-11%	30%
O=C(CNC(=O)c1ccccc1Br)N/N=C\c1cc([N+](=O)[O-])cc(Br)c1O	1%	7.9µM*	-19%	1%	11µM*
CN(Cc1ccccc1N1CCCC1)C(=O)c1cc2ccccc2o1	14%	.	10µM*	6%	.
Cc1ccccc1OCC(O)CN(Cc1ccccc1O)C1CCCCC1 (stereo unspecified)	4%	-10%	11µM*	?	?
SMILES	GLP1R ag	VP16 counter	GLP1R inv ag	HEK293 tox	RORg inh
NCCC[C@@H](CC(=O)N[C@@H]1CCNC[C@H]1C(=O)N[C@H](CC(=O)N[C@@H](CCC(=O)O)CC(=O)O)Cc1ccccc1)NC(=O)C[C@H](CO)NC(=O)[C@@H]1CCCC[C@H]1N	.	0%	.	.	10%
O=C(COc1ccc(Br)cc1Cl)NC(=O)NC1CCCC1	12%	.	3.5µM*	0%	.
COc1cccc(-c2csc(N3CCN(C(=S)Nc4ccccc4C)CC3)n2)c1	-6%	?	?	-6%	7.1µM*
COc1ccc(-c2cc(C(F)(F)F)nc(NCCc3ccccc3)n2)cc1OC	2%	.	19%	1%	.
COc1ccc(C(=O)COC(=O)Cc2c[nH]c3ccccc23)c(OC)c1	9%	.	?	3%	.
CCc1ccc(-n2c(SCC(=O)c3ccc4c(c3)NC(=O)CO4)nc3ccccc3c2=O)cc1	0%	-1%	12%	6%	2.5µM*
CCCn1c(-c2ccc(F)cc2)nc2c(NCCCCN(C)C)nc(C)nc21	.	1%	.	.	-6%
COC(=O)c1c(NC(=O)CCCOc2ccccc2C)sc2c1CCC2	.	.	1%	4%	.
Cc1ccc(NC(=O)c2nc[nH]c2C(=O)NCC(=O)OC(C)(C)C)cc1	0%	?	8%	0%	6.3µM*
Cc1cc(SCC(=O)N2CCCC2=O)nc2c(C)cccc12	19%	.	14%	5%	.
COc1cccc(Cn2c(=O)n(-c3cc(C)cc(C)c3)c(=O)c3oc4ccccc4c32)c1	.	.	-29%	-9%	.
S=c1[nH]ccn1-c1cccc(Cl)c1	0%	?	2%	8%	13µM*
C/C(CCC(=O)OC[C@@H]1O[C@H](C#Cc2ccccc2)C=C[C@@H]1Oc1ccc(C)cc1)=N/OC[C@@H](O)[C@H]1O[C@H]2OC(C)(C)O[C@H]2[C@@H]1O	.	-7%[10 µM]	.	.	-2%[10 µM]
COc1ccc(/C=N/n2c(C3CCCCC3)n[nH]c2=S)c(OC)c1	20%	7.1µM*	?	-23%	3.5µM*
CCCN(CCC)c1nc2ccccc2nc1C(C#N)C(=O)OC(C)COC (stereo unspecified)	17%	2%	10µM*	4%	9%
Cc1ccccc1-c1cncnc1N(C)Cc1ccco1	.	-4%	.	.	-26%
N#Cc1cc([N+](=O)[O-])cnc1Nc1ccccc1	8.9µM*	21%	48%	7%	41%
Cc1nonc1NC(=O)CSc1nc2ccccc2o1	0%	?	?	?	8.9µM*
COc1cc2ccccc2cc1C(=O)NC1CCC(C)CC1 (stereo unspecified)	?	.	10µM*	-9%	.
O=C(NN1CCOCC1)C12CC3CC(CC(C3)C1)C2	-20%	-5%	4%	-8%	-2%
CCOc1ccccc1-c1cc(-c2n[nH]c(=S)n2CC)c2ccccc2n1	16%	-16%	18%	62%	5.6µM*
CCc1ccc(NC(=S)N2CCN(c3cccc(OC)c3)CC2)cc1	-7%	?	?	-9%	13µM*
